Compound activity as filed in PubChem.
NPR2 activator: GC-B (human) receptor activation | HEK293-GC-B cells, CNP EC30, cGMP TR-FRET; 0% at EC30 CNP, 100% saturating CNP | activation, % at 10 µM | 0.11% of 370,000 active | AID 1920062;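 active = activation at 10 µM reaching about 35% in either raw or pattern-adjusted values, limit read from the data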
NOD2-RIPK2 inh: NOD2-RIPK2 protein interaction inhibition. O43353. CHO BLA complementation NOD2-RIPK2, CCF4 ratio. inhibition, % at 4.98 µM. 0.38% of 360,000 active. AID 624267; in the data active = inhibition above about 21%
Neddyl block: cullin neddylation inhibition | TR-FRET cullin neddylation, biochemical | inhibition, % at 25 µM | 0.58% of 360,000 active; in the data active = inhibition above about 36%
GC-A act: GC-A (human) enzyme activation | P16066 | HEK293 GC-A cells, cGMP TR-FRET, EC30 ANP; 0% at EC30 ANP, 100% saturating ANP | 0.14% of 370,000 active | activation, % at 10 µM; in the data active = activation above about 40%
TLR4 MyD88 comp: TLR4-MyD88 interaction inhibition in cells | HeLa CL3-4 TLR4/MyD88 BLA complementation, FRET ratio | inhibition, % at 8.4 µM | 0.18% of 200,000 active; in the data active = inhibition above about 25%
TLR9-MyD88 block: inhibitors of human TLR9-MyD88 binding; CHO BLA complementation TLR9-MyD88, CCF4 FRET ratio; AID 504734; 0.21% of 340,000 active; Q9NR96+Q99836; inhibition, % at 4.98 µM;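 active = inhibition above the mean over all tested compounds plus 3 SD, cut at about 21% in these data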
Neddyl inh conf: confirmation of human cullin neddylation inhibitors; AID 652217; calls only at 25 µM; 13% of 1,800 active; TR-FRET cullin neddylation biochemical assay; shares compounds with Neddyl block; in the data active = inhibition above about 40%;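 note: neddylation substrate is the cullin 1 ring ligase complex with SKP2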
Hits are given with their value; i = inactive; nt = no result shown; + = active, no number. A selection: hits, their analogues and other compounds. The true share with any hit is near 1.2%.

SMILES	NPR2 activator	NOD2-RIPK2 inh	Neddyl block	GC-A act	TLR4 MyD88 comp	TLR9-MyD88 block	Neddyl inh conf
O=C(O)C1CCN(C(=O)COc2ccc3c4c(c(=O)oc3c2)CCC4)CC1	i	i	42	i	i	i	i
CCCCC1=CC2=CC(=O)C(C)(OC(=O)CC)C(=O)C2=CN1CCc1ccccn1 (configuration not stated)	i	i	38	i	nt	i	i
COc1ccc(C(C(=O)NC(C)(C)C)N(C(=O)CCC(=O)Nc2cc(C)on2)c2ccccc2F)cc1 (configuration not stated)	i	i	i	i	nt	i	nt
O=C(NCc1ccncc1)[C@@H]1CCCN1C(=O)[C@@H]1CCCN1	i	i	i	i	nt	nt	nt
CCOC(=O)C1=C(C(=O)OCC)C2N(Cc3ccc(C#N)cc3)c3ccccc3[C@@]23C[C@@H](C(=O)OC)N(S(=O)(=O)c2ccc(C)cc2)C3=N1 (some centres not stated)	i	nt	nt	i	nt	nt	nt
COc1ccc2oc(C(=O)CCC(=O)O)c(N)c2c1	i	i	48	i	i	i	i
COc1ccc(NC(=O)C(C)N2C(=O)c3ccccc3C2=O)c(OC)c1 (configuration not stated)	i	i	i	i	nt	nt	nt
C[C@H](NC(=O)c1ncn2c1c(=O)[nH]c1ccc(Br)cc12)c1ccccc1	i	i	i	i	nt	i	nt
Cc1cc(F)cc(C)c1Cn1cnc2c(cnn2C(C)(C)C)c1=O	i	i	i	i	nt	i	nt
Cn1cnc(S(=O)(=O)Nc2ccc(OC(F)F)cc2)c1	i	i	49	i	nt	i	i
CCN(CC)c1ccc2cc(C(N)=O)c(=N)oc2c1	i	i	i	i	i	nt	nt
COc1cccc(/C=C/C(=O)NCc2cn3cc(Cl)ccc3n2)c1OC	i	i	50	i	i	i	i
CCCCN(CCCC)C1=Nc2ccccc2N/C1=C(/C#N)C(=O)OCC	i	i	40	i	i	i	i
C[C@H]1[C@@H](OC(=O)Nc2ccc(Cl)cc2)CC[C@@]23CCCN2C(=O)CCC[C@@H]13	i	nt	nt	i	nt	nt	nt
O=c1cc(-c2ccccc2)c2ccc(O)c(CN3CCCCC3)c2o1	i	i	50	i	i	i	i
COc1ccc(OCC(=O)N/N=C/c2ccc(N(C)C)cc2)cc1	i	i	45	i	i	i	+
O=S1(=O)c2ccc(Br)cc2OC[C@H](Cc2ccccc2)N1Cc1cn(Cc2ccc(F)cc2)nn1	i	nt	nt	i	nt	nt	nt
O=C(NCC1CCCCC1)c1ccc(Br)o1	i	i	i	i	nt	i	nt
CC1CCCN(CCC(=O)c2ccccc2)C1 (configuration not stated)	i	i	i	66.7	nt	i	nt
COc1ccc(-c2noc(-c3cc4ccccc4oc3=O)n2)cc1	nt	nt	nt	nt	i	nt	nt
CCOC(=O)c1ccc(-c2ccc(/C=N/NC(=O)CN(c3ccccc3Cl)S(C)(=O)=O)o2)cc1	i	i	51	i	i	i	i
Nc1nc(N)nc(-c2ccc(Cl)cc2)n1	i	i	i	i	i	i	nt
CCOCCCn1c(=NC(=O)c2cccnc2)c(C(=O)OCC)cc2c(=O)n3ccccc3nc21	i	i	nt	i	i	i	+
COc1cccc(CNc2ncnc3ccc(-c4c(C)noc4C)cc23)c1	56.1	i	i	51.0	nt	i	nt
CCc1cc(C(c2ccc(OC)c(OC)c2)N2CCOCC2)c(NC(=O)c2ccccc2)s1 (configuration not stated)	i	i	53	i	i	i	i
Cc1cc(C)n2c3c(c(C#N)c2n1)CCCC3	i	i	41	i	i	i	i
S=c1[nH]nc(-c2cc(-c3ccccc3)n[nH]2)n1/N=C/c1ccc(Cl)c(Cl)c1	i	i	83	i	nt	i	i
COC(=O)c1nn(-c2ccccc2)c(Sc2ccccc2)c1/C=N/O	i	i	i	i	i	i	nt
